Shown are actives, neighbours in structure and some others; about 4.6% of the full set was active somewhere.
tim23-1 inh: growth inhibitors of tim23-1 mutant yeast, primary screen, luminescence, uHTS. AID 463212, 2010. S. cerevisiae tim23-1 growth, BacTiter-Glo luminescence, 24 h. inhibition, % at 20 µM. hit rate 1.3% among 330,000;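 active means growth inhibition of the mutant yeast at or above 50%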;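 further: temperature-sensitive mutant grown at 25 °C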
TIM10 inh: growth inhibitors of isogenic TIM10 control yeast, primary screen, counter-screen for tim10-1 yeast inhibitor project, luminescence, uHTS; S. cerevisiae TIM10 strain growth, BacTiter-Glo luminescence, 24 h; hit rate 1.4% among 330,000; inhibition, % at 10 µM;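 active means inhibition of 40% or more at the single tested concentration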;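 further: wild-type TIM10 isogenic control strain grown at permissive 25 °C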
SKKanGAS inh: S. pyogenes SKKanGAS growth inhibitors in kanamycin, primary screen, streptokinase expression inhibitor project, SKKanGAS strain, BacTiter-Glo luminescence | hit rate 1.3% among 300,000 | inhibition, % at 7.5 µM | 6 h;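 active means mean replicate score, as percent of positive control median, at least 50; inconclusive means mean below 50 but one replicate at or above 50; inactive means mean and every replicate below 50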;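 further: strain carries kanamycin resistance gene driven by streptokinase promoter and grows in 40 µg/ml kanamycin; loss of luminescence reflects streptokinase promoter inhibition or plain growth inhibition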
NALP3 yeast inh: NALP3 inflammasome inhibitors in reconstituted yeast, primary screen, luminescence, uHTS | Yeast reconstituted NLRP3/ASC/caspase-1, beta-gal luminescence, 24 h | hit rate 0.39% among 330,000 | inhibition, % at 10 µM;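 active means inhibition of 50% or more; inactive means inhibition below 50%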
PfHsp90 yeast 2: growth inhibition of PfHsp90-expressing yeast, primary screen, antimalarial PfHsp90 inhibitor project, S. cerevisiae, BacTiter-Glo luminescence, single point, set 2. BacTiter-Glo ATP, 48 h; yeast lacking PDR1 and PDR3 efflux regulators. inhibition, % at 9.4 µM. hit rate 0.32% among 310,000. AID 504621, 2011;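 active means every replicate shows inhibition above about 80%, whatever the replicate mean, limit read from the data; inconclusive means mean inhibition reaches the set limit but some replicate falls short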
tim10-1 inh: growth inhibitors of tim10-1 mutant yeast, primary screen, luminescence, uHTS; inhibition, % at 20 µM; hit rate 2.2% among 330,000; S. cerevisiae tim10-1 ts strain growth, BacTiter-Glo, 24 h; AID 463190, 2010;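 active means inhibition of at least 40%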;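 further: mutant grown at 25 °C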
tim10-1 conf: growth inhibitors of tim10-1 mutant yeast, confirmation, single concentration, luminescence, S. cerevisiae | inhibition, % at 20 µM | S. cerevisiae tim10-1 ts strain growth, BacTiter-Glo, 24 h | shares compounds with tim10-1 inh | hit rate 56% among 7,400;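 active means inhibition of yeast growth at or above a set limit in either of two repeat tests at 20 µM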;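 further: tim10-1 mutant grown at permissive 25 °C to find synthetic lethal compounds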
Of the large screens only hits and unclear results are named; the others gave an inactive call (follow-up assays come after a bar, where shown).

CCc1ccc(/C=C2\Oc3cc(OS(C)(=O)=O)ccc3C2=O)cc1	tim10-1 inh 40.4 | tim10-1 conf inactive
Cc1nn(C)c(C)c1C1C(C#N)=C(N)OC2=C1C(=O)CCC2 (configuration not stated)	none
Cc1ccc(C(=O)Nc2ccccc2C(=O)O)cc1NC(=O)COc1c(C)cccc1C	none
COc1cc(/C=C(\C#N)C(=O)N2CCCCC2)ccc1O	none
CCOC(=O)CSc1nc2sc(C)c(C)c2c(=O)[nH]1	none
N/C(CCS(=O)(=O)c1ccc(Cl)cc1)=N\OC(=O)c1ccccc1C(F)(F)F	tim10-1 inh 64 | tim10-1 conf 78
Cc1ccc(-c2cc(-c3ccccc3)[nH]c(=S)c2C#N)cc1	tim10-1 inh 54 | tim10-1 conf inactive
COc1cccc(/C=C/C(=O)c2ccc(NC3=NCCCS3)cc2)c1	tim10-1 inh 43 | tim10-1 conf 37
CC(C)(C)c1csc(SCC(=O)Nc2ccc(Cl)cn2)n1	tim10-1 inh 43 | tim10-1 conf inactive
CCOC(=O)Cn1c(COc2ccccc2OC)[n+](C)c2ccccc21	none (no result: PfHsp90 yeast 2)
COc1ccc(Nc2ccccc2N)cc1	tim10-1 inh 47 | tim10-1 conf inactive
CC(C)(C)NC(=O)C(c1ccccc1)N(C(=O)CNC(=O)c1cccs1)c1cccnc1 (configuration not stated)	none
COc1ccccc1OCCNC(=O)C(CCSC)NS(=O)(=O)c1ccccc1F (configuration not stated)	none
Cc1ccc(C)c(S(=O)(=O)N2CCN(C(=O)C3CCN(c4ncnc5sc(C)c(C)c45)CC3)CC2)c1	tim10-1 inh 47 (no result: PfHsp90 yeast 2) | tim10-1 conf inactive
CC(=O)N/N=C/c1c(C)[nH]n(-c2ccccc2)c1=O	none
Cc1cc(-c2ccc(C)c(S(=O)(=O)NCC3CCN(Cc4ccc(F)cc4)CC3)c2)on1	tim10-1 inh 42.2 | tim10-1 conf inactive
COc1c(O)cc2c(c1O)C(=O)CC(c1ccccc1)O2 (configuration not stated)	none (no result: PfHsp90 yeast 2)
COC(=O)c1ccc(COc2ccccc2/C=C(\C#N)C(=O)Nc2ccc(C)cc2C)cc1	none
Cc1cccc(Oc2coc3cc(O)ccc3c2=O)c1	tim10-1 inh 48 | tim10-1 conf inactive
Cn1c(=NC(=O)CS(=O)(=O)c2ccccc2)sc2ccccc21	none
CCC1(CC)NC(=O)N(CC(=O)NC(=O)NCc2ccccc2)C1=O	none
O=C(O)CCC(=O)Nc1cccc2cccnc12	tim10-1 inh 72.4 | tim10-1 conf inactive
CC(C(=O)N1CCc2ccccc21)N1CCN(S(=O)(=O)c2cccc(C(F)(F)F)c2)CC1 (configuration not stated)	none (no result: SKKanGAS inh)
CCOC(=O)c1ccc[n+](CC(=O)c2ccc(NC(=O)c3ccccc3)cc2)c1	none
COc1ccc(-c2cc(C(=O)N3CCCCCC3)c3cc(C)ccc3n2)cc1	tim10-1 inh 40.3 | tim10-1 conf inactive
CCOc1ccc(-c2ccc(SCC(=O)NC3CCCCC3)nn2)cc1	none
FC(F)(F)Oc1ccccc1-c1nnc(-c2cccc(C(F)(F)F)c2)o1	none
O=S(=O)(c1ccc(-c2csc(-c3cccnc3)n2)cc1)N1CCOCC1	tim10-1 inh 42.1 | tim10-1 conf inactive
CC(C)C(=O)N[C@H]1CCC2C3CC=C4C[C@@H](O)CC[C@]4(C)C3CC[C@@]21C (some centres not stated)	none (no result: SKKanGAS inh)
COc1ccc(-c2nc(CSCC(=O)NC3CCCc4ccccc43)c(C)o2)cc1OC (configuration not stated)	tim10-1 inh 41 | tim10-1 conf inactive
Cc1ccc(-c2ccc(=O)n(CC(=O)N3CCN(c4cc(Cl)ccc4C)CC3)n2)cc1	tim10-1 inh 43.3 (no result: PfHsp90 yeast 2) | tim10-1 conf inactive
FC(F)(F)c1cccc(NC(=S)NC(c2ccccc2)c2ccccc2)c1	none (no result: tim23-1 inh, TIM10 inh, NALP3 yeast inh, tim10-1 inh)
COc1cccc(NC(=O)Nc2cc(C)ccc2OC)c1	tim10-1 inh 40.4 | tim10-1 conf inactive
Clc1ccccc1C1Nc2cccc3cccc(c23)N1	tim10-1 inh 43 | tim10-1 conf 34
CCOC(=O)Cc1csc(NC(=O)C2CCCN(S(=O)(=O)c3cnc[nH]3)C2)n1 (configuration not stated)	none (no result: SKKanGAS inh)
Cc1cc(=O)[nH]c(SCc2ccccc2)n1	none
CCCCN1C(=O)c2ccc(C(=O)Nc3ccccc3N3CCOCC3)cc2C1=O	tim10-1 inh 42.8 (no result: PfHsp90 yeast 2) | tim10-1 conf inactive
COCCNC(=S)N/N=C(\C)c1cccc(C(F)(F)F)c1	tim10-1 inh 45.2 | tim10-1 conf inactive
Cc1nc(N2CCN(c3ccccn3)CC2)c2c(C)c(C(=O)Nc3c(F)cc(F)cc3Br)sc2n1	tim10-1 inh 40 | tim10-1 conf inactive
COc1cccc(OCc2cc(C(=O)N3CCC(c4ccncc4)CC3)no2)c1	none
O=C(O)c1cc2ccc3cccc4ccc(c1)c2c34	tim10-1 inh 42.7 | tim10-1 conf inactive
Cc1ccc(-c2csc3ncnc(NCCN4CCOCC4)c23)cc1	none
COc1ccccc1-c1cc(C(=O)N2CCN(c3ccccc3OC)CC2)no1	tim10-1 inh 48.4 | tim10-1 conf 32.5
Cc1ccc(N2CC(=O)Nc3c(oc4nc(-c5ccccc5)cc(C)c34)C2=O)cc1	none
CC[C@]12C(=O)N(C)C[C@H]([C@@H]3C(=O)N(C)C(=O)[C@@H]31)N2C(=O)c1ccc(F)cc1	none (no result: tim23-1 inh, TIM10 inh, SKKanGAS inh, NALP3 yeast inh, tim10-1 inh)
CCCCCCCCS(=O)c1sc2nc3c(cc2c1N)CCCC3 (configuration not stated)	tim10-1 inh 42 (no result: PfHsp90 yeast 2) | tim10-1 conf 50
Cc1ccc(NC(=O)c2cc(C(C)(C)C)nn2Cc2ccccc2)cc1	none
S=C(N/N=C/c1ccccc1Cl)Nc1cccc(Cl)c1Cl	tim10-1 inh 41 | tim10-1 conf inactive
Cc1ccc(CNC(=O)Cc2csc(Nc3nc(=S)[nH]c4ccccc34)n2)cc1	none (no result: PfHsp90 yeast 2) | tim10-1 conf inactive
COc1ccc([N+](=O)[O-])cc1NC(=O)CSCc1cc(C)cc(C)c1	none
COc1ccc(-c2cnn3c4c(c(C)nc23)CCN4C(C)C)cc1OC	tim10-1 inh 43 | tim10-1 conf inactive
COc1c(C)cc(C(=O)C2CCCN(C(=O)c3cc(C4CC4)[nH]n3)C2)cc1C (configuration not stated)	none

Screening results as filed in PubChem.
